Hits are enriched below; roughly 2.4% of the tested compounds scored in any of these assays.
WRN inhibitor: qHTS for Inhibitors of WRN Helicase; WRN helicase unwinding, fluorescent forked duplex, kinetic; Bifunctional 3'-5' exonuclease/ATP-dependent helicase WRN (Homo sapiens), Q14191; 360,000 compounds, 0.46% hits; Potency, µM (titrated, usually from 114 µM), usual class: inhibitors; note: nearly all actives have a fitted effect of over 55% in size
Target sequence (Q14191 whole entry, looked up): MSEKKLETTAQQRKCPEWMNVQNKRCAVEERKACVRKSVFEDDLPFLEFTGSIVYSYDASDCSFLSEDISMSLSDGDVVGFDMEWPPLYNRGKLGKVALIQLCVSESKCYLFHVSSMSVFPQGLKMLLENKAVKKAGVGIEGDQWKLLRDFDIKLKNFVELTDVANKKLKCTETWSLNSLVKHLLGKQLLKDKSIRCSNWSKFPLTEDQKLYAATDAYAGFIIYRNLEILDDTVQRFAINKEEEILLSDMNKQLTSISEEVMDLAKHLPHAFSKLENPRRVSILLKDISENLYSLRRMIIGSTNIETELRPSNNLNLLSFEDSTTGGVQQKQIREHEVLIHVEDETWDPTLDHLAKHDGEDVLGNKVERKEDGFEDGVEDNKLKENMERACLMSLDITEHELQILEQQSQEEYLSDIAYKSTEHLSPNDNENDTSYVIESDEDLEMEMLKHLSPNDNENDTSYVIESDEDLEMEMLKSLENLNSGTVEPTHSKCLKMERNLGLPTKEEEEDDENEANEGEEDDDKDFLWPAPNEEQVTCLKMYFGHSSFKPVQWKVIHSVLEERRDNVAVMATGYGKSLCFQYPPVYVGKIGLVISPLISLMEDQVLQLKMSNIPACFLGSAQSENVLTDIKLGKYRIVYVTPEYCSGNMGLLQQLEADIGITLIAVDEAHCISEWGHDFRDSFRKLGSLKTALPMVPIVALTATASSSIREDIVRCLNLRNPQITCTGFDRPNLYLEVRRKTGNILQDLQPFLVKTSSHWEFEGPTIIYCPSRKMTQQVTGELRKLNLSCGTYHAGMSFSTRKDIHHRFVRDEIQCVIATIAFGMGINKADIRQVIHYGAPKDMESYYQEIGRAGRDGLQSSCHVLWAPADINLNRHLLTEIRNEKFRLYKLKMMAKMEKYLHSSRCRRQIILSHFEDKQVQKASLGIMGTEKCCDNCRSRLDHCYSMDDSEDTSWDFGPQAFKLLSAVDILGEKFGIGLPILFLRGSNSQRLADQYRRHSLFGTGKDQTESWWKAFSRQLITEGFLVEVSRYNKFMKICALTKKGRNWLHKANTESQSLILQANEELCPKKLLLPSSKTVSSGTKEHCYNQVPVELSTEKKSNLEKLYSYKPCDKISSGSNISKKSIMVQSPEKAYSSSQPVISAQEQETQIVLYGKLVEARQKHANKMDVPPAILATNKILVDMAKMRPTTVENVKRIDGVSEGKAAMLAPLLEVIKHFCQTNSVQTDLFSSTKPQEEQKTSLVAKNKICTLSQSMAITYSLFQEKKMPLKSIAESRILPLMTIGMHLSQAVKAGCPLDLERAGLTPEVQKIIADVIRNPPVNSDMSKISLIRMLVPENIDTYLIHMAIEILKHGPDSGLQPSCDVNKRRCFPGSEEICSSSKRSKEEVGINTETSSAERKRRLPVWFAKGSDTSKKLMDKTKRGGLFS
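Kinetic fluorescence helicase assay: unwinding of a quenched forked DNA duplex (100 nM final) with 2 mM ATP final raises red fluorescence (525/598 nm). Compounds sat 15 min at room temperature with 20 nM WRN beforehand.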
POLB inh: qHTS Assay for Inhibitors of DNA Polymerase Beta. Potency, µM (doses to about 114 µM), most hits filed as inhibitors. P06746. Pol beta primer extension/strand displacement, fluorescence kinetic. 340,000 compounds, 1.3% hits
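Preincubation: enzyme (10 nM) with compound, 15 min, RT. Reaction: substrate added to 50 nM final. Reads: 0 and 10 min. Analysis: normalized, Hill fit.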
Pol eta inh: qHTS for Inhibitors of Polymerase Eta; 390,000 compounds, 1.2% hits; AID 588591, 2011; Potency, µM (series often up to 114 µM), hits mostly inhibitors; DNA polymerase eta (Homo sapiens), Q9Y253; recombinant Pol eta, fluorescent DNA replication assay
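Pol eta (10 nM) was preincubated with compounds for 15 min at room temperature, after which fluorescent replication substrate (50 nM final) was added to start the reaction. Fluorescence was read kinetically at 0 and 10 min.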
FEN1 inhibitor: qHTS Assay for the Inhibitors of Human Flap endonuclease 1 (FEN1); P39748; Recombinant FEN1 flap cleavage, fluorescence, 15 min; Potency, µM (top dose mostly 114 µM), usual class: inhibitors; 390,000 compounds, 0.35% hits; note: nearly all actives have a fitted effect of over 65% in size
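Steps: FEN1 (10 nM) dispensed; compound added by pin tool; 15 min at room temperature; substrate added to 50 nM final; reads at 0 min and 15 min; data normalized and fitted (four-parameter Hill).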
POLI inh: qHTS for Inhibitors of Polymerase Iota | DNA polymerase iota (Homo sapiens), Q9UNA4 | Pol iota fluorescent replication assay, 10 min | Potency, µM (doses to about 115 µM), usual class: inhibitors | 390,000 compounds, 1% hits
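Fluorescent replication assay read twice, at 0 min and 10 min after adding 50 nM (final) substrate. Enzyme (10 nM) and compounds were first incubated 15 min at room temperature; enzyme-free buffer wells were negative controls.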
POLK inh: qHTS for Inhibitors of Polymerase Kappa; DNA polymerase kappa (Homo sapiens), Q9UBT6; purified Pol kappa, fluorescent DNA synthesis assay, 10 min; Potency, µM (highest dose often 107 µM), most hits filed as inhibitors; 400,000 compounds, 0.53% hits
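50 nM final substrate added after 15 min RT preincubation of 10 nM Pol kappa with compound; fluorescence read at 0 and 10 min.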
Hits are given with their value; – = inactive; ? = inconclusive; · = no result shown; ! = not confirmed by another sample; [ ] = remark or other dose. Calls come from the whole dose curve; as a rule, active = well fitted curve in the direction sought with a large enough effect; inconclusive = small, poorly fitted or top-dose-only effect, or another doubt; inactive = no such curve, though single readings can be large; an effect the other way counts as inactive or inconclusive.

SMILES	WRN inhibitor	POLB inh	Pol eta inh	FEN1 inhibitor	POLI inh	POLK inh
CCOc1ccc(-c2cc3cc(OC)c(OC)cc3c(C)n2)cc1	–	–	–	–	–	–
CSc1sccc1/C=C(/C#N)C(=O)c1ccco1	50µM	–	?	?	?	–
CC(C)(C)OC(=O)NS(=O)(=O)NOCc1ccccc1	·	·	·	–	–	–
O=C(O)C1Nc2c(C(F)(F)F)ccc(Cl)c2C2C=CCC12 (configuration not stated)	–	45µM	?	–	?	–
COc1ccc(NC(=O)Cn2nc(C)c3c(C)n(-c4ccccc4)nc3c2=O)cc1OC	·	50.1µM	?	?	?	–
COCCn1c(=O)c(-c2ccc(Cl)cc2)nc2cnc(Nc3ccccc3)nc21	·	·	·	·	·	–
COc1ccc(NC(=O)c2ccc3c(c2)C(=O)N(Cc2ccncc2)C3=O)cc1S(N)(=O)=O	?	·	?	–	32µM	–
O=C(CSC1=NCCS1)Nc1nc2c(s1)CCCC2	–	56µM	–	–	–	–
Cn1nc(-c2ccncc2)nc2c(=O)n(C)c(=O)nc1-2	·	·	·	–	–	–
CC(=O)Nc1cccc(C(=O)/C=C/c2ccc(N(C)C)cc2)c1	?	50µM	?	?	22µM	?
COc1ccc(NC2CCCN(C(=O)c3cccc(C)n3)C2)cc1OC (configuration not stated)	–[11.6 µM]	–	–	–	50µM	?
Nc1cc(N)cc(-c2nc3ccccc3[nH]2)c1	–	–	?	–	–	–
Cc1ccc(C)c(-n2nnc(-c3nc(-c4ccc(Cl)cc4)no3)c2N)c1	·	–	–	–	–	–
CCCCCCCC/C=C\CCCCCCCC(=O)N[C@H](CO)Cc1ccc(O)cc1	·	·	·	·	·	–
Cc1cccc(N(Cc2cc(=O)[nH]c3ccccc23)C(=O)CCl)c1	–[11.6 µM]	?	45µM	–	?	–
Cc1ccc(/C=C2\S/C(=N/S(=O)(=O)c3cccs3)NC2=O)cc1	50µM	–	25µM	?	40µM	–
CCOc1cccc(/C(O)=C2/C(=O)C(=O)N(CCOC)C2c2ccco2)c1 (configuration not stated)	–	79µM	?	–	?	–
CC[C@@H](C(=O)[C@@H](C)[C@@H](O)[C@H](C)CCc1ccc(C)c(O)c1C(=O)O)[C@H]1O[C@](CC)([C@H]2CC[C@](O)(CC)[C@H](C)O2)C[C@@H]1C	–	22.4µM	–	–	?	–
NCCCC[C@H](N)C(=O)N[C@@H](CCCN=C(N)N)C(=O)N1CCC[C@H]1C(=O)N1CCC[C@H]1C(=O)NCC(=O)N[C@@H](Cc1ccccc1)C(=O)N[C@@H](CO)C(=O)N1CCC[C@H]1C(=O)N[C@@H](Cc1ccccc1)C(=O)O	·	·	·	·	·	–
CN=c1scc(-c2ccc(F)cc2)n1/N=C/c1ccc(O)c(O)c1	–	5µM	?	–	?	–
N#Cc1ccc(/C=C2\C=Cc3ccccc32)cc1	·	·	·	–	–	–
O=C(CSc1nnc2c3ccccc3c3ccccc3c2n1)Nc1ccccc1F	?	11µM	32µM	–	–	–
NCC(=O)N[C@@H](CCCN=C(N)N)C(=O)NCC(=O)N[C@@H](CC(=O)O)C(=O)N[C@@H](CO)C(=O)O	·	·	·	·	·	–
Cc1ccc(C(=O)c2cn(CC(=O)Nc3ccc4c(c3)OCCO4)c3nc(C)ccc3c2=O)cc1	·	?	?	–	?	–
CCOC(=O)c1[nH]c(C)c(C(=O)/C=C/c2ccc(C(=O)O)cc2)c1C	–	–	22.4µM	–	–	–
SMILES	WRN inhibitor	POLB inh	Pol eta inh	FEN1 inhibitor	POLI inh	POLK inh
Cc1cc(=O)n(C2CCS(=O)(=O)C2)[nH]1 (configuration not stated)	–	–	–	–	4.5µM	–
Cc1cccc([C@@H]2CN(C)CCc3c2cc(O)c(O)c3Cl)c1	·	·	·	·	·	–[19.4 µM]
CC(=O)OCC(NC(=O)C(C)NC(=O)OC(C)(C)C)C1OC(n2cc(F)c(=O)[nH]c2=O)C(OC(C)=O)C1OC(C)=O (configuration not stated)	·	·	·	–	–	–
O=Cc1ccc2[nH]ccc2c1	·	·	·	–	–	–
Cc1ccc(Cl)cc1NC(=O)Cn1c(=O)n(CCC(=O)NCc2ccc3c(c2)OCO3)c(=O)c2sccc21	·	14.1µM	–	–	–	–
COc1cccc(/C=C2/NC(=O)NC2=O)c1OCC(=O)Nc1ccccc1	–	–	–	–	–	–
Cc1ccccc1OCC(=O)NCC(=O)N/N=C/c1ccc(Br)o1	–	?	25µM	–	–	–
CCc1ccc(NC(=O)CC2C(=O)N(c3cccc(C)c3)C(=O)N2Cc2ccco2)cc1 (configuration not stated)	·	–	–	–	–	–
COc1ccc(/C=C/C(=O)NC(=S)Nc2ccc(S(=O)(=O)Nc3cc(C)on3)cc2)cc1	–	–	?	–	?	–
CCCCNC1=CC(=O)C(=O)c2ccccc21	–	–	?	–	?	–
NC(=O)c1ccsc1NC(=O)c1ccc(N2CCCC2=O)cc1	–[11.6 µM]	31.6µM	25.1µM	?	?	?
O=C(O)c1cc2cc(Cl)cc(Cl)c2oc1=O	–	79µM	?	–	?	?
COc1ccc(CCn2c(C)nc3c(c(=O)c4ccccc4n3C)c2=O)cc1	–	–	–	50.1µM	–	–
COC(=O)c1ccc(N2NC(=O)/C(=C/c3ccc(OC)c(OC)c3)C2=O)cc1	–[11.6 µM]	–	–	–	?	–
Cc1ccc(-c2nc3ncccc3o2)cc1NC(=O)c1ccccc1	–[11.6 µM]	–	56µM	–	–	–
CC[C@]12c3[nH]c4ccccc4c3CCN1C(=O)C(CC(=O)NCc1ccco1)C[C@@H]2C(=O)N1CCN(C(=O)c2ccco2)CC1 (some centres not stated)	–	·	–	–	–	–
O=c1c2c([N+](=O)[O-])cc([N+](=O)[O-])cc2sn1Cc1ccccc1	20µM	–	–	?	–	–
COc1ccc(Cl)cc1NC(=O)CSc1nnc2[nH]c(=O)cc(-c3ccccc3)n12	·	–	89µM	–	–	–
O=C1CCCC/C1=C\Nc1ccc(O)cc1	–	–	–	–	25.1µM	–
N=c1c(S(=O)(=O)c2ccccc2)cc2c(=O)n3ccccc3nc2n1Cc1ccco1	–	17.8µM	?	–	?	–
O=C(OCC(=O)N1CCN(c2ccccc2)CC1)c1cccc([N+](=O)[O-])c1	–	·	–	–	–	–

Screening data (PubChem BioAssay)
